The results in this text go back to PubChem BioAssay (NCATS).

For test [1], the system named is HACAT. Description: qHTS assay to identify novel small-molecules to repurpose for Merkel cell carcinoma treatment (AID 1296009). Further: nearly all actives have a fitted effect of over 60% in size. To be noted: MCC and control cell lines, CellTiter-Glo viability, 72 h; at 44.8 µM (top of the series) unless noted. In short, it runs like this: (§1)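 Cell viability, measured as CellTiter-Glo luminescence, was normalized between DMSO and no-cell wells. The cells had been exposed to 8- or 11-point compound dilutions for 72 hr at 37 degree celsius.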
In general terms: In qHTS, concentration-response curves come from the screen itself.

Test [2] has as its system MCC-13. The test is described as above. To be noted: MCC and control cell lines, CellTiter-Glo viability, 72 h; series mostly up to 46 µM. In short, it runs like this: as §1
Test [3] deals with MCC-26. The test is described as above. The settings on record: MCC and control cell lines, CellTiter-Glo viability, 72 h; series mostly up to 46 µM. In short, it runs like this:
as §1
(In general: Cellular ATP, detected with luciferase, serves as a proxy for viable cell number.)

For test [4], the system named is MKL-1. Described as above. To be noted: MCC and control cell lines, CellTiter-Glo viability, 72 h; series mostly up to 46 µM. In short, it runs like this: as §1
The test system of test [5] is MKL-2. The test is described as above. The settings on record: MCC and control cell lines, CellTiter-Glo viability, 72 h; series mostly up to 46 µM. In short, it runs like this:
as §1

Test [6] relates to UISO. Described as above. The settings on record: MCC and control cell lines, CellTiter-Glo viability, 72 h; series mostly up to 46 µM. The method, boiled down: as §1
In test [7] the test system is WaGa. The test is described as above. To be noted: MCC and control cell lines, CellTiter-Glo viability, 72 h; series mostly up to 46 µM. In short, it runs like this: as §1
Test [8] deals with C33A. Put plainly: Primary qHTS to identify gynecologic anti-cancer compounds using libraries of approved drugs and bioactive compounds (AID 1345084). Further: nearly all actives have a fitted effect of over 55% in size. To be noted: Gynecologic cancer cell panel viability, ATPlite luminescence, 48 h; series mostly up to 57.5 µM. In short, it runs like this: (§2)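 Luminescence from the ATPlite ATP-monitoring reagent indicates viable cell number; lower signal means cytotoxicity. Cells received compound 16 h after seeding and were exposed for 48 h across five concentrations.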

The subject of test [9] is CASKI. Described as above. To be noted: Gynecologic cancer cell panel viability, ATPlite luminescence, 48 h; series mostly up to 57.5 µM. The method, boiled down:
as §2

The test system of test [10] is Es-2. The test is described as above. The settings on record: Gynecologic cancer cell panel viability, ATPlite luminescence, 48 h; series mostly up to 57.5 µM. In short, it runs like this: as §2
Test [11] deals with HeLa. The test is described as above. The settings on record: Gynecologic cancer cell panel viability, ATPlite luminescence, 48 h; series mostly up to 57.5 µM. The method, boiled down:
as §2

For test [12], the system named is Hek293T. The test is described as above. The settings on record: Gynecologic cancer cell panel viability, ATPlite luminescence, 48 h, control line for the selectivity index; series mostly up to 57.5 µM. In short, it runs like this:
as §2

Test [13] deals with JEG-3. The test is described as above. To be noted: Gynecologic cancer cell panel viability, ATPlite luminescence, 48 h; series mostly up to 57.5 µM. In short, it runs like this: as §2
Test [14] deals with OV90. The test is described as above. To be noted: Gynecologic cancer cell panel viability, ATPlite luminescence, 48 h; series mostly up to 57.5 µM. In short, it runs like this: as §2
For test [15], the system named is PA-1. Described as above. To be noted: Gynecologic cancer cell panel viability, ATPlite luminescence, 48 h; series mostly up to 57.5 µM. In short, it runs like this: as §2
In test [16] the test system is SKOV3. The test is described as above. The settings on record: Gynecologic cancer cell panel viability, ATPlite luminescence, 48 h; series mostly up to 57.5 µM. The method, boiled down: as §2
Test [17] has as its system NIH3T3. Description: Cytotoxic Profiling of Annotated Libraries Using Quantitative High-Throughput Screening (AID 1296008). Further: nearly all actives have a fitted effect of over 60% in size. The settings on record: Five cell lines viability, CellTiter-Glo ATP luminescence, 48-72 h; max response: stronger effect = lower value. In short, it runs like this: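 Cytotoxicity was measured as CellTiter-Glo ATP luminescence, read after 10 min at room temperature. Compound treatment of the cells lasted 48 or 72 hr at 37 degrees Celsius in a qHTS format.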

The test system of test [18] is CAOV3. Put plainly: Primary qHTS to identify gynecologic anti-cancer compounds using libraries of approved drugs and bioactive compounds (AID 1345084). Further: nearly all actives have a fitted effect of over 55% in size. To be noted: Gynecologic cancer cell panel viability, ATPlite luminescence, 48 h; series mostly up to 57.5 µM. In short, it runs like this: as §2

Records with an inconclusive call do not appear. A number with no mark means an inactive call. Calls of active or inactive are those of the source. The call rests on the fitted dose curve; in most records, active means well fitted curve in the direction sought with a large enough effect; inconclusive means small, poorly fitted or top-dose-only effect, or another doubt; inactive means no such curve, though single readings can be large; an effect the other way counts as inactive or inconclusive.
On the % scale 0 is the no-effect control and ±100 the full control effect; potency means the concentration at half of the fitted maximal effect.

Take `CC(C(=O)O)c1ccc(C(=O)c2ccccc2)s1` (stereo not given): the result in test [1] was inactive. The Potency result in [2], in test [3], in [4], in test [5], in test [6] and in test [7] was “inactive” each time. Besides, the Potency result in [8], in test [9], in test [10], in test [11], in test [12] and in [13] was “inactive” each time. Also, the Potency entry in [14] and in test [15] was “inactive” in each case.
Turning to `CC1(C)S[C@@H]2[C@H](NC(=O)[C@H](N)c3ccccc3)C(=O)N2[C@H]1C(=O)O`, the call in test [1] was inactive. Moreover, the Potency result in test [2], in [4], in [5], in [6], in [7] and in [8] was “inactive” each time. For the same compound, the Potency result in test [9], in test [10], in test [11], in test [12], in [13] and in [14] was “inactive” each time. Also, the Potency entry in [15] and in test [16] was “inactive” throughout.
Take `O=C(O)[C@H](CC(=O)N1C[C@H]2CCCC[C@H]2C1)Cc1ccccc1`: the max response in [17] was 3.24%. For the same compound, the Potency result in test [8], in test [9], in test [10], in test [11], in test [12] and in [13] was “inactive” each time. Moreover, the Potency entry in [14], in test [15] and in test [16] was “inactive” each time.
As for `C#C[C@]1(O)CC[C@H]2[C@@H]3CCc4cc(O)ccc4[C@H]3CC[C@@]21C`, the max response in test [17] is -26.3%. Moreover, the Potency entry in test [3], in [8], in test [9], in test [10] and in test [12] was “inactive” in each case. Besides, the Potency in [16] is 35500 nM (active).
`O=Cc1ccc(O)c(O)c1O`: the compound was classed as inactive in test [1]. Also, the Potency entry in test [2], in test [8], in test [9], in test [10], in test [11] and in test [12] was “inactive” each time. The Potency result in test [13], in test [14], in [15] and in test [16] was “inactive” in each case.
As for `Cc1cc(O)c2ccccc2c1O`, the call in test [1] was inactive. Moreover, the Potency result in test [2], in [3], in test [8], in [9], in test [11] and in [12] was “inactive” each time. Moreover, the Potency entry in test [13], in test [14] and in test [16] was “inactive” each time. In addition, the Potency in test [4] was 21100 nM (active); in test [7] it was 23700 nM (active).
Turning to `CCCSc1ccc2nc(NC(=O)OC)[nH]c2c1`, the Potency in [17] is 1880 nM (active); in test [2], 1680 nM (active); in [10], 3550 nM (active); in test [11], 2000 nM (active); in [12], 891 nM (active); in test [15], 1580 nM (active). Moreover, in test [16], the Potency was 2240 nM (active).
In the case of `O=c1[nH]c2ccccc2n1CCCN1CCN(C(c2ccccc2)c2ccccc2)CC1`, the max response in test [17] is -21.6%. For the same compound, the Potency entry in test [2], in test [8], in [11] and in [13] was “inactive” throughout.
On to `COc1cc(CNC(=O)CCCC/C=C/C(C)C)ccc1O`, for which the max response in test [17] is -2.4%. Also, the Potency result in [8], in [18], in [9], in [10], in test [11] and in test [12] was “inactive” in each case. The Potency entry in [13], in test [14], in test [15] and in test [16] was “inactive” in each case.
As for `Nc1ccc([N+](=O)[O-])cc1O`, the Potency result in [2], in [3], in test [8], in [18], in test [11] and in [12] was “inactive” throughout. Further, the Potency result in [13] is “inactive”. For the same compound, the Potency in test [15] is 4470 nM (active).
Take `O=C(O)c1cc(O)c(O)c(O)c1`: the Potency result in test [8], in [18], in test [9], in [10], in test [11] and in test [12] was “inactive” throughout. For the same compound, the Potency entry in test [13], in [14] and in [15] was “inactive” each time.
